The sample as a whole holds a higher share of the strongest signals than the screen did.
Columns and labels:
Experiment in all cases: glycan array binding signal (z-score within array); higher = stronger binding
Settings in all cases: glycan notation: IUPAC condensed, linker removed
[1] = target: GalNAc(b1-4)GlcNAc6S
In short: (§1)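 The binding signal is a Z-score computed within each array. Data were drawn from 3228 arrays in the Consortium for Functional Glycomics database, restricted to those with a known protein sequence. Scores were averaged over arrays of the same protein sequence at different concentrations or buffers, and over linkers, and negative values can be taken as non-binding.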

[2] = target: Glc(a1-6)Glc(a1-6)Glc
In short: as §1

[3] = target: GlcA(b1-6)Gal
In short: as §1

[4] = target: GlcNAc(a1-4)Gal(b1-4)GlcNAc(b1-3)Gal(b1-4)[Fuc(a1-3)]GlcNAc(b1-3)Gal(b1-4)[Fuc(a1-3)]GlcNAc
In short: as §1

[5] = target: GlcNAc(b1-3)Gal(b1-3)GalNAc
In short: as §1

[6] = target: GlcNAc(b1-3)Gal(b1-4)Glc
In short: as §1

[7] = target: GlcNAc(b1-3)Gal(b1-4)GlcNAc(b1-6)[Gal(b1-3)]GalNAc
In short: as §1

[8] = target: Kdn(a2-3)Gal(b1-3)GalNAc
In short: as §1

[9] = target: Man(a1-2)Man(a1-2)Man(a1-3)Man
In short: as §1

[10] = target: Man(a1-2)Man(a1-3)[Man(a1-2)Man(a1-6)]Man(a1-6)[Man(a1-2)Man(a1-2)Man(a1-3)]Man
In short: as §1

[11] = target: Man(a1-3)[Man(a1-6)]Man
In short: as §1

[12] = target: Man(a1-3)[Man(a1-6)]Man(a1-6)[Man(a1-2)Man(a1-3)]Man(b1-4)GlcNAc(b1-4)GlcNAc
In short: as §1

[13] = target: Man(a1-6)Man
In short: as §1

[14] = target: Neu5Ac(a2-3)Gal(b1-3)GalNAc(b1-3)Gal(a1-4)Gal(b1-4)Glc
In short: as §1

[15] = target: Neu5Ac(a2-3)Gal(b1-4)GlcNAc(b1-2)Man
In short: as §1

[16] = target: Neu5Ac(a2-3)Gal(b1-4)GlcNAc(b1-3)Gal
In short: as §1

[17] = target: Neu5Ac(a2-3)Gal(b1-4)GlcNAc(b1-3)Gal(b1-4)GlcNAc(b1-3)Gal(b1-4)GlcNAc
In short: as §1

[18] = target: Neu5Ac(a2-3)Gal(b1-4)GlcNAc(b1-3)Gal(b1-4)[Fuc(a1-3)]GlcNAc
In short: as §1

[19] = target: Neu5Ac(a2-3)Gal(b1-4)GlcNAc(b1-6)[Neu5Ac(a2-3)Gal(b1-3)]GalNAc
In short: as §1

[20] = target: Neu5Ac(a2-6)Gal(b1-3)GlcNAc(b1-3)[Gal(b1-4)GlcNAc(b1-6)]Gal(b1-4)Glc
In short: as §1

[21] = target: Neu5Ac(a2-6)Gal(b1-4)Glc
In short: as §1

[22] = target: Neu5Ac(a2-6)Gal(b1-4)GlcNAc(b1-2)Man(a1-3)[Gal(b1-4)GlcNAc(b1-2)Man(a1-6)]Man(b1-4)GlcNAc(b1-4)GlcNAc
In short: as §1

[23] = target: Neu5Ac(a2-6)Gal(b1-4)GlcNAc(b1-2)Man(a1-3)[Man(a1-6)]Man(b1-4)GlcNAc(b1-4)GlcNAc
In short: as §1

[24] = target: Neu5Ac(a2-6)Gal(b1-4)GlcNAc(b1-3)Gal(b1-4)GlcNAc(b1-3)GalNAc
In short: as §1

[25] = target: Neu5Ac(a2-6)Gal(b1-4)GlcNAc(b1-6)GalNAc
In short: as §1

[26] = target: Neu5Ac(a2-8)Neu5Ac(a2-8)Neu5Ac(a2-3)[Gal(b1-3)GalNAc(b1-4)]Gal(b1-4)Glc
In short: as §1

[27] = target: Neu5Ac(a2-8)Neu5Gc(a2-3)Gal(b1-4)GlcNAc
In short: as §1

[28] = target: Neu5Gc(a2-6)Gal(b1-4)GlcNAc
In short: as §1

B1: LngA (Escherichia coli) (protein)
chain: MLSVYNRTQKFKAEARKKIAKYHELRKQRGMSLLEVIIVLGIIGTIAAGVVILAQRAFDSRAVTDLVTNTNTVRVRMKDAYQRDGKYPDFVDPLSLTANTIKTDTSGIPAAQLVQLGKITPDEVRNNISGDFIAIGGALTSNGAQVKKGFAIELNGLSQEQCRSILGQVGNNWEYVAIGTSASGSYAMTATGVDMSVAASTTVLRSLGNNGQTTLTADKILSTCTAQVNSITLGSR
glycan array binding signal (z-score) [1]: -0.467 | glycan array binding signal (z-score) [2]: 0.075 | glycan array binding signal (z-score) [3]: 0.408 | glycan array binding signal (z-score) [4]: 0.38 | glycan array binding signal (z-score) [5]: 0.147 | glycan array binding signal (z-score) [6]: -0.256 | glycan array binding signal (z-score) [7]: -0.006 | glycan array binding signal (z-score) [8]: -0.202 | glycan array binding signal (z-score) [9]: -0.556 | glycan array binding signal (z-score) [10]: -0.506 | glycan array binding signal (z-score) [11]: -0.411 | glycan array binding signal (z-score) [12]: -0.239 | glycan array binding signal (z-score) [13]: 3.82 | glycan array binding signal (z-score) [14]: -0.375 | glycan array binding signal (z-score) [15]: 3.6 | glycan array binding signal (z-score) [16]: -0.531 | glycan array binding signal (z-score) [17]: -0.508 | glycan array binding signal (z-score) [18]: 2.73 | glycan array binding signal (z-score) [19]: -0.439 | glycan array binding signal (z-score) [20]: -0.533 | glycan array binding signal (z-score) [21]: -0.2 | glycan array binding signal (z-score) [22]: -0.321 | glycan array binding signal (z-score) [23]: -0.28 | glycan array binding signal (z-score) [24]: -0.361 | glycan array binding signal (z-score) [25]: 2.77 | glycan array binding signal (z-score) [26]: -0.06 | glycan array binding signal (z-score) [27]: -0.319 | glycan array binding signal (z-score) [28]: -0.433

— the supplement of paper PMC8728848
